Laboratory results from PubChem BioAssay (NCATS).
“And” between values parts separate entries of the source, which are not always exact repeats. Identical values can stand only once. Results filed as inconclusive are left out. Values without a mark were called inactive. The source made the active and inactive calls. Calls follow the shape of the dose curve; as a rule, active = well fitted curve in the direction sought with a large enough effect; inconclusive = small, poorly fitted or top-dose-only effect, or another doubt; inactive = no such curve, though single readings can be large; an effect the other way counts as inactive or inconclusive.

Experiments:
[1] = Viability qHTS for spleen associated tyrosine kinase inhibitor (SYKi) naive MV4-11 cells (AID 1963823); also: nearly all actives have a fitted effect of over 40% in size
How it was run: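 Compounds were dispensed acoustically onto plates, MV4-11 cells (SYKi-naive) added at 500 per well, and plates incubated 72 hr at 37 C. CellTiter-Glo was added and luminescence measured after 10 min.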

[2] = Viability qHTS for spleen associated tyrosine kinase inhibitor (SYKi) drug resistant MV4-11 cells (AID 1963824); also: nearly all actives have a fitted effect of over 35% in size
How it was run: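 CellTiter-Glo luminescence, read 10 min after reagent addition, reports viability after a 72 hr compound exposure. Cells are an MV4-11 line made resistant to SYK inhibition, seeded at 500 per well onto compound-containing plates.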

[3] = Cellular viability qHTS for adrenocortical cancer (ACC) cell line SW-13 (AID 1963989); details: SW-13 ACC cells viability, CellTiter-Glo, 48 h; activity (max response): stronger effect = lower value; also: nearly all actives have a fitted effect of over 65% in size;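 as to activity (max response): cells grown in serum-free medium with ITS supplement; % is scaled to controls: 0 for no effect and ±100 for the full control effect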
How it was run: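 Viability was read as CellTiter-Glo luminescence after 48 h compound treatment (up to 46 uM final) of SW-13 cells grown serum-free; titration curves were fit with a four-parameter logistic model to give IC50 and efficacy.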

[4] = Cellular viability qHTS for adrenocortical cancer (ACC) cell line NCI-H295R (AID 1963990); also: nearly all actives have a fitted effect of over 60% in size
How it was run: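 CellTiter-Glo ATP luminescence, read 48 h after compound addition, measured viability of NCI-H295R adrenocortical cells grown serum-free with ITS. Final concentrations spanned up to 46 uM. Data normalized to DMSO and doxorubicin, fitted for IC50 and maximal response.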
Potency is read from the fitted curve at half-maximal effect.

| Structure (SMILES) | Potency [1] | Potency [2] | activity (max response) [3] | Potency [4] | Potency [3] |
| --- | --- | --- | --- | --- | --- |
| NCC1CCC(C(=O)O)CC1 (stereo not drawn) | inactive | inactive | 10.7% | inactive |  |
| O=C1NCCN1CCN1CCC(c2cn(-c3ccc(F)cc3)c3ccc(Cl)cc23)CC1 | 0.668 µM (active) | 1.19 µM (active) |  | 4.11 µM (active) | 10.3 µM (active) |
| CC1=NN(c2ccc(C(=O)O)cc2)C(=O)/C1=C/c1ccc(-c2cc(C)c(C)cc2[N+](=O)[O-])o1 | 16.6 µM (active) | 18.6 µM (active) | 11.6% | inactive |  |
| Cc1[nH]nc2ncc(C(=O)N3CCC[C@H]3c3ccc(Cl)cc3)cc12 | 5.25 µM (active) | 2.95 µM (active) | -6.61% | inactive |  |
| O=C1NC(=O)/C(=C/c2ccc3nccc(-c4ccncc4)c3c2)S1 | 461 nM (active) and 372 nM (active) | 820 nM (active) and 525 nM (active) |  | 0.631 µM (active) | 1 µM (active) |
| CC1=C2C[C@H]3[C@@H](CC[C@@H]4C[C@H](NS(C)(=O)=O)CC[C@@]43C)[C@@H]2CC[C@@]2(C1)O[C@@H]1C[C@H](C)CN[C@H]1[C@H]2C | 9.34 µM (active) | 4.68 µM (active) |  | 17.8 µM (active) | 25.1 µM (active) |
| CO[C@H]1/C=C/O[C@@]2(C)Oc3c(C)c(O)c4c(O)c(c5c(c4c3C2=O)=NC2(CCN(CC(C)C)CC2)N=5)NC(=O)/C(C)=C/C=C/[C@H](C)[C@H](O)[C@@H](C)[C@@H](O)[C@@H](C)[C@H](OC(C)=O)[C@@H]1C | 18.6 µM (active) | 18.6 µM (active) | -11.1% | inactive |  |
